Data from PubChem BioAssay (EPA / NIEHS).
Several values for one entry are separate records, joined by “and”; a condition that tells them apart may be missing. Equal entries are not always repeated. Records with an inconclusive call do not appear. Where a structure was tested more than once in an assay, its records may differ in their call. Activity calls are given as the source filed them. How the source made its calls, unless noted: active means hit-call score of the fitted dose curve at least 0.9, where 1 is the maximum; inactive means score below 0.9.

Legend:
[1] = ATG_NF_kB_CIS: Attagene CIS-FACTORIAL HepG2 Assay for human Nuclear Factor Kappa B (NF-kB) (AID 2282991); conditions: HepG2 Attagene cis-factorial NF-kB reporter mRNA; actives raise or lower the signal
Summary of the method: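 Fluorescence of labelled RT-PCR products separated by capillary electrophoresis gives reporter mRNA levels from transfected HepG2 cells exposed 24 h; values are fitted in both directions relative to DMSO.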

[2] = ATG_NRF2_ARE_CIS: Attagene CIS-FACTORIAL HepG2 Assay for human Nuclear Factor Erythroid 2 Related Factor 2 (NFR2) response to Antioxidant Response Elements (ARE) (AID 2282992); conditions: HepG2 Attagene ARE/NRF2 reporter, transcription factor activity; actives raise or lower the signal
Summary of the method: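 Endogenous transcription factor activity in human liver HepG2 cells is tracked via a cis-element-driven reporter within a multiplexed set. mRNA induction is read by RT-PCR and capillary electrophoresis after 24 h, with DMSO as baseline.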

[3] = ATG_Oct_MLP_CIS: Attagene CIS-FACTORIAL HepG2 Assay for human Octamer-Binding Transcription Factor (Oct) (AID 2282993); conditions: HepG2 Attagene cis-factorial Oct reporter, mRNA; actives raise or lower the signal
Summary of the method: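 HepG2 cells transiently transfected with cis-promoter-driven multiplexed reporter transcription units, dosed for 24 h. Reporter mRNA quantified by RT-PCR, fluorescent labelling, HpaI digestion and capillary electrophoresis; bidirectional fits versus DMSO baseline.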

[4] = target: Cellular tumor antigen p53 (Homo sapiens) (UniProt P04637); assay: ATG_p53_CIS: Attagene CIS-FACTORIAL HepG2 Assay for human p53 Transcription Factor (AID 2282994); conditions: HepG2 p53 cis-element reporter, Attagene mRNA; actives raise or lower the signal
Cellular tumor antigen p53 (Homo sapiens), sequence (P04637 whole entry, looked up, the tested form may be a part): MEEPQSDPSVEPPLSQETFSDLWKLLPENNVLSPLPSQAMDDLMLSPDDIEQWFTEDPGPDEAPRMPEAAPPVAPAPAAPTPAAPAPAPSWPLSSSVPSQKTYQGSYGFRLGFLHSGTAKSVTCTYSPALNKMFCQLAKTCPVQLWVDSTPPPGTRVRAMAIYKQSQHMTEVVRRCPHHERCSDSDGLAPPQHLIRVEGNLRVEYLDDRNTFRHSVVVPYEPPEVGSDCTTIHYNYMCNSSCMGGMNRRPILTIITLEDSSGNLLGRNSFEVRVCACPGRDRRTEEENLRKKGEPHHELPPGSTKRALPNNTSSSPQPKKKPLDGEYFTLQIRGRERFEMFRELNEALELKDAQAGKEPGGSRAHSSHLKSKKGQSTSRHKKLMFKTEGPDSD
Summary of the method: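 Steps: transfect HepG2 with multiplexed cis reporter constructs; dose chemicals 24 h; extract RNA, reverse-transcribe, PCR-amplify reporter sequences; FAM-label, HpaI-digest, resolve fragments by CE. Activity fitted both directions relative to DMSO.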

[5] = target: human Peroxisome Proliferator-activated Receptor alpha (PPARa), PPARA (gene 5465) (UniProt Q07869); assay: ATG_PPARa_TRANS: Attagene TRANS-FACTORIAL HepG2 Assay for human Peroxisome Proliferator-activated Receptor alpha (PPARa) (AID 2283001; active means hit-call score of the fitted dose curve at least 0.9, where 1 is the maximum;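 on AC50: potency for gain of reporter signal over DMSO so agonist or activator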)
human Peroxisome Proliferator-activated Receptor alpha (PPARa), PPARA (gene 5465), sequence (Q07869 whole entry, looked up, the tested form may be a part): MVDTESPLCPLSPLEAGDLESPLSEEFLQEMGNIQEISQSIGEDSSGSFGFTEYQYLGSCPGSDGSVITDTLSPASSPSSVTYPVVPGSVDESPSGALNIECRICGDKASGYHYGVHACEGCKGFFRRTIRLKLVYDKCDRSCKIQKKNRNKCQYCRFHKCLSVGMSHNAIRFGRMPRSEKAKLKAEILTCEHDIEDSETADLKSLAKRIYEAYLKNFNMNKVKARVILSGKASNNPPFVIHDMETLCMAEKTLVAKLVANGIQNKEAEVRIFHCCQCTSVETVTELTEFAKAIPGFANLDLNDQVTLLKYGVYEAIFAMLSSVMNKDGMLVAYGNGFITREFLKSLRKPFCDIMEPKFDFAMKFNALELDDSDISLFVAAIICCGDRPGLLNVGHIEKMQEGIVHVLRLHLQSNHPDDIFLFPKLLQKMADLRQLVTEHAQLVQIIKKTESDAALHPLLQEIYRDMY
Summary of the method: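 Transfected HepG2 cells treated with test chemical for 24 h. RNA isolated, reverse-transcribed with oligo(dT), PCR-amplified, FAM-labelled and HpaI-digested. Fragments sized by capillary electrophoresis; gain-of-signal fit relative to DMSO.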

[6] = target: human Peroxisome Proliferator-activated Receptor delta (PPARd), PPARD (gene 5467) (UniProt Q03181); assay: ATG_PPARd_TRANS: Attagene TRANS-FACTORIAL HepG2 Assay for human Peroxisome Proliferator-activated Receptor delta (PPARd) (AID 2283002; active means hit-call score of the fitted dose curve at least 0.9, where 1 is the maximum)
human Peroxisome Proliferator-activated Receptor delta (PPARd), PPARD (gene 5467), sequence (Q03181 whole entry, looked up, the tested form may be a part): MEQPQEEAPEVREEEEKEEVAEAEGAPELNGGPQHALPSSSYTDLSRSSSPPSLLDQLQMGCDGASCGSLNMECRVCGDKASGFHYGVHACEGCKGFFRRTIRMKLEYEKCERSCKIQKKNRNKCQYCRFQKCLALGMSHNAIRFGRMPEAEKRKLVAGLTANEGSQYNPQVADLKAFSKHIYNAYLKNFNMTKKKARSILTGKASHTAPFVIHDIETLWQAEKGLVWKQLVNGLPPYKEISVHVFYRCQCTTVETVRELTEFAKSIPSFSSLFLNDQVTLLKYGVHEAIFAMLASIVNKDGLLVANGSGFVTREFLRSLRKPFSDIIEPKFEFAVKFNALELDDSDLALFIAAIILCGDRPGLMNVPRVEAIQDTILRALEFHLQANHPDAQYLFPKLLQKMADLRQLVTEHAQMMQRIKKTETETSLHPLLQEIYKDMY
Summary of the method: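 Read-out is induced reporter mRNA, quantified by RT-PCR with fluorescent labelling and capillary electrophoresis after 24 h dosing. Cells are HepG2 transiently carrying multiple GAL4-UAS reporter units driven by exogenous NR-GAL4 chimeras; DMSO serves as baseline.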

[7] = BSK_3C_TissueFactor: BioMAP Diversity Plus: 3C Assay for Tissue Factor Biomarker Activity (AID 2282997); conditions: BioMAP 3C HUVEC, tissue factor biomarker readout; actives raise or lower the signal
Summary of the method: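 Cells used were primary human umbilical vein endothelial cells. They were dosed with chemical, and after 24 h Tissue Factor was quantified by ELISA. Curves were fitted bidirectionally with DMSO as baseline.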

[8] = BSK_3C_uPAR: BioMAP Diversity Plus: 3C Assay for Urokinase-type plasminogen activator receptor (uPAR) Biomarker Activity (AID 2282998); conditions: BioMAP 3C HUVEC, uPAR biomarker ELISA; actives raise or lower the signal
Summary of the method: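 Human umbilical vein endothelial primary cells were exposed to test chemical for 24 h. Cell-surface uPAR was then quantified by ELISA, and responses were fitted bidirectionally against DMSO as negative control and baseline.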

[9] = BSK_3C_VCAM1: BioMAP Diversity Plus: 3C Assay for Vascular cell adhesion molecule 1 (VCAM1) Biomarker Activity (AID 2282999); conditions: BioMAP 3C HUVEC, VCAM1 ELISA, cytokine-stimulated; actives raise or lower the signal
Summary of the method: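 Activity fitted in both directions relative to DMSO, with ELISA measurement of the surface marker on primary HUVEC (3C) at 24 h post-treatment; parallel SRB staining (0.1% SRB, TCA-fixed, 560 nm) flagged overt cytotoxicity.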

[10] = BSK_4H_Eotaxin3: BioMAP Diversity Plus: 4H Assay for Eotaxin 3 Biomarker Activity (AID 2283000); conditions: primary human endothelial cells (HUVEC); actives raise or lower the signal
Summary of the method: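 Endothelial primary cells (human umbilical vein) exposed to compound for 24 h. ELISA detection of Eotaxin-3.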

Measured: AC50

O=S(=O)(O)c1ccccc1
inactive: [1] | [2] | [3]

FC1(F)C=CC(F)(F)C1(F)F
inactive: [1] | [2] | [3] | [4]

CC(C)C=O
active: [2] 64.6 µM
inactive: [1] | [2] | [3] | [4] | [5] | [6]

NCc1cccc(CN)c1
inactive: [1] | [2] | [3] | [4]

CC(C)(C)c1ccc(CCC=O)cc1
active: [2] 130 µM | [4] 182 µM
inactive: [1] | [3]

CC=O
inactive: [1] | [2] | [3] | [4]

COCC1CCC(CO)CC1 (configuration not stated)
inactive: [1] | [2] | [3] | [4]

CCCCCCCCCCCCOC(=O)c1cc(O)c(O)c(O)c1
inactive: [1] | [4]
active: [2] 2.95 µM | [3] 11.1 µM

c1cnc2c(c1)ccc1cccnc12
inactive: [1] | [2] | [3] | [5] | [6]
active: [1] 100 µM | [2] 3.04 µM | [3] 155 µM | [4] 6.68 µM and 6 µM | [5] 28.6 µM

c1ccc2c(c1)CCC2
inactive: [1] | [2] | [3] | [4]

O=S(=O)(O)c1ccc2cc(O)ccc2c1
inactive: [1] | [2] | [3] | [4]

CC1=CC(=O)c2ccccc2C1=O
active: [2] 5.04 µM
inactive: [1] | [3] | [4]

CCCC=O
inactive: [1] | [2] | [3] | [4]

O=C(C=C(O)C(F)(F)F)C(F)(F)F
inactive: [1] | [2] | [3] | [4]

CC(C)CCOCCC(C)C
inactive: [1] | [2] | [3] | [4]

CN(CCO)S(=O)(=O)C(F)(F)C(F)(F)C(F)(F)C(F)(F)C(F)(F)C(F)(F)C(F)(F)C(F)(F)F
inactive: [1] | [2] | [3] | [4] | [7] | [8] | [9] | [10] | [5] | [6]

Cc1ccccc1C(OCCN(C)C)c1ccccc1 (configuration not stated)
inactive: [1] | [2] | [3] | [5] | [6]
active: [2] 71.4 µM | [3] 119 µM | [4] 52.6 µM and 88.3 µM

CCOC(OCC)C(=O)c1ccccc1
inactive: [1] | [2] | [3] | [4]

NC(C(F)(F)F)C(F)(F)F
inactive: [1] | [2] | [3] | [4]

CCN(CCC#N)c1ccccc1
inactive: [1] | [2] | [3]

OCCN1CN(CCO)CN(CCO)C1
active: [2] 56.5 µM | [3] 160 µM | [7] 20 µM | [8] 32.6 µM | [9] 32.8 µM | [10] 30.2 µM
inactive: [1] | [4] | [5] | [6]

O=C(NCc1ncc(C(F)(F)F)cc1Cl)c1c(Cl)cccc1Cl
inactive: [3] | [4] | [7] | [8] | [9] | [10] | [5] | [6]
active: [1] 21.8 µM | [2] 1.97 µM

CCC(C)c1ccccc1O (configuration not stated)
inactive: [1] | [2] | [3] | [7] | [9] | [10] | [5]
active: [2] 74.7 µM

C/C=C/C(=O)C1=C(C)CCCC1(C)C
active: [2] 3.93 µM | [3] 27.1 µM | [4] 164 µM
inactive: [1]

O=C(NO)c1ccccc1
active: [1] 22 µM [middle of 4 runs] | [2] 16.2 µM and 18.5 µM | [4] 35.3 µM [middle of 4 runs]
inactive: [2] | [3] | [7] | [9] | [10]

CCOCCOCC
inactive: [1] | [2] | [3] | [4]

C=CC(F)(F)C(F)(F)C(F)(F)C(F)(F)F
inactive: [1] | [2] | [3] | [4]

C=C(c1ccc(C(=O)O)cc1)c1cc2c(cc1C)C(C)(C)CCC2(C)C
active: [1] 11.1 µM | [3] 11.1 µM | [5] 33.6 µM
inactive: [1] | [2] | [3] | [6]

O=C(O)CCC(F)(F)C(F)(F)C(F)(F)C(F)(F)C(F)(F)C(F)(F)F
active: [2] 68.4 µM
inactive: [1] | [3] | [4] | [7] | [8] | [9] | [10] | [5] | [6]

CN(C)c1ccc(C(=C2C=CC(=[N+](C)C)C=C2)c2ccccc2)cc1
inactive: [3] | [6]
active: [1] 933 nM and 1.85 µM | [2] 474 nM and 475 nM | [3] 2.27 µM | [4] 1.61 µM and 2.64 µM | [7] 0.0152 µM | [8] 0.0141 µM | [9] 0.0273 µM | [10] 0.0082 µM

O=C1C=CC(=O)N1c1cccc(N2C(=O)C=CC2=O)c1
inactive: [1] | [2] | [3] | [4]

O=C(O)C(F)(F)OC(F)(F)C(F)(F)OC(F)(F)C(F)(F)OC(F)(F)C(F)(F)C(F)(F)C(F)(F)F
inactive: [1] | [2] | [4] | [6]
active: [1] 27.5 µM | [2] 4.04 µM | [3] 34 µM and 29.7 µM | [4] 27.4 µM | [7] 22.3 µM and 27.7 µM | [9] 52.2 µM and 50.4 µM | [10] 45.5 µM and 51.6 µM
